Compounds with a hit are over-represented: about 12% of the library has one in this group of screens.
G9a block: blocks human histone lysine methyltransferase G9a. G9a H3K9 monomethylation, AlphaScreen, 2 h. Potency, µM (series often up to 102 µM), without a hit: top-dose activity, negative = inhibition, usual class: inhibitors. actives 8.8% (n = 350,000). AID 504332; note: % is set by controls: 0 for no effect and ±100 for the full control effect; nearly all actives have a fitted effect of over 75% in size
Target sequence (Q96KQ7 913-1193 limits assumed): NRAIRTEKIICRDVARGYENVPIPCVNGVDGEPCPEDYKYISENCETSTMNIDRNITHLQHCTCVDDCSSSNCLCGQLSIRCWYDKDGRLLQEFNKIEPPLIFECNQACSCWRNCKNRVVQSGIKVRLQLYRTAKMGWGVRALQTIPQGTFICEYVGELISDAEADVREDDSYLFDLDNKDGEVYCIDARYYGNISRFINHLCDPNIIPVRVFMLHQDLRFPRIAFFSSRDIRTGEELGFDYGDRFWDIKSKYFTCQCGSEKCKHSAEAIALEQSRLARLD
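Readings reflect AlphaScreen signal from monomethyl-H3K9 antibody detection. HMT at 20 nM; substrate b-H3K9 500 nM; cofactor SAM 20 uM; 2 h RT reaction; compounds tested as titrations in qHTS with 15 min preincubation.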
PLK1 PBD block: PLK1 (human) polo-box domain binding inhibition | P53350 | AID 720504 | Potency, µM, without a hit: max response, negative = inhibition, actives largely listed as inhibitors | actives 2.8% (n = 360,000) | Plk1 PBD binding of FITC phosphopeptide, fluorescence polarization; note: series mostly up to about 57 µM; % is set by controls: 0 for no effect and ±100 for the full control effect; nearly all actives have a fitted effect of over 65% in size
JMJD2A Tudor: inhibitors of human JMJD2A Tudor domain. O75164. AlphaScreen JMJD2A-Tudor / H3K4me3 peptide binding. Potency, µM (doses to about 114 µM), without a hit: at the top dose activity change, negative = inhibition, most hits filed as inhibitors. actives 4.4% (n = 390,000); note: % is set by controls: 0 for no effect and ±100 for the full control effect; nearly all actives have a fitted effect of over 50% in size
HP1b binding inh: HP1-beta chromodomain-methylated histone interaction inhibition; actives 0.56% (n = 390,000); Potency, µM (series often up to 114 µM), inactives show at the highest dose activity change, negative = inhibition, most hits filed as inhibitors; AID 540317; P83916; AlphaScreen HP1-beta / biotin-H3K9me3 peptide binding; note: nearly all actives have a fitted effect of over 70% in size
Target sequence (P83916 whole entry, looked up): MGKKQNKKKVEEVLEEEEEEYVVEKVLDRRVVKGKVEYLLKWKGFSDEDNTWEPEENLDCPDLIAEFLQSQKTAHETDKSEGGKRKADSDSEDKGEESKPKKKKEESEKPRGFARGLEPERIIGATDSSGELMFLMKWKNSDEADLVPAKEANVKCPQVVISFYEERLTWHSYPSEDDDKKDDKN
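HP1-beta protein (50 nM final) preincubated 30 min at room temperature with biotinylated H3(1-18)K9me3 peptide (50 nM) in PBS pH 7.4, 0.01% Tween-20, then compound added for 30 min. AlphaScreen streptavidin donor/nickel chelate acceptor beads (10 ug/mL final), 30 min dark, luminescence read.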
BAZ2B block: inhibitors of human BAZ2B bromodomain. Potency, µM (doses to about 114 µM), without a hit: top-dose activity change, negative = inhibition, actives largely listed as inhibitors. actives 4.4% (n = 360,000). Q9UIF8. AlphaScreen BAZ2B-H3K14Ac peptide displacement; note: % is set by controls: 0 for no effect and ±100 for the full control effect; nearly all actives have a fitted effect of over 60% in size
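Protein-peptide AlphaScreen: BAZ2B 50 nM, b-H3K14Ac 50 nM, 1x PBS pH 7.4 + 0.01% Tween-20. Preincubation 30 min RT; cpd 30 min RT (top 110 uM); beads 20 min RT, light-protected.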
Sfp inh: Sfp phosphopantetheinyl transferase inhibition | Q9F4F7 | Biochemical Sfp PPTase activity, qHTS | Potency, µM, inactives show largest response in the series, negative = inhibition, actives largely listed as inhibitors | actives 3.5% (n = 310,000) | AID 1490;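 note: the enzyme is Sfp with the accession as filed and its product quenches rhodamine fluorescence; 0% = enzyme reaction without inhibitor and -100% = no enzyme wells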
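Fluorescence-quenching assay: 15 nM Sfp-PPTase preincubated 15 min at room temperature with compound, then 5 uM rhodamine-CoA and 12.5 uM BHQ-2-labelled YbbR peptide added. Fluorescence (ex 525/em 598 nm) read at start and after 30 min; difference gives rate.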
Active calls of the source: *; ? = inconclusive; · = no result shown; ! = not active in a repeat; [ ] = another dose, or the depositor's remark. Calls come from the whole dose curve; as a rule, active = well fitted curve in the direction sought with a large enough effect; inconclusive = small, poorly fitted or top-dose-only effect, or another doubt; inactive = no such curve, though single readings can be large; an effect the other way counts as inactive or inconclusive. Potency is the fitted concentration of half-maximal effect.

SMILES	G9a block	PLK1 PBD block	JMJD2A Tudor	HP1b binding inh	BAZ2B block	Sfp inh
CC1CN(c2cc(=O)n(-c3ccccc3)c(=O)[nH]2)CC(C)O1 (stereo not drawn)	40µM*	0%	1%	10%	10%	6%
CCOc1cc(/C=C2\SC(=S)N(Nc3ccccc3)C2=O)ccc1O	?	?	0%[11.4 µM]	50µM*	20µM*	?
COc1ccc(CCNCC(=O)Nc2ccc(OC(F)F)cc2)cc1	6%	0%	5%	9%	1%	7%
O=C1OC(Nc2nc(-c3ccc(F)cc3)cs2)c2ccccc21 (stereo not drawn)	5%	-13%	-20%	60%	-2%	-9%
CCN1CCN(Cc2c(OC)ccc3ccccc23)CC1	-3%[12.7 µM]	-1%	-14%	25%	-10%	10%
CCN=C1S/C(=C\c2ccc(-c3cccc(C(=O)O)c3)o2)C(=O)N1CC	40µM*	?	?	47%	?	20µM*
COC(=O)c1ccc(-n2c(C)cc(C(=O)CSc3ccc(NC(C)=O)cc3)c2C)cc1	?	13µM*	?	-24%	?	-15%
Cn1c(C(=O)NCc2ccc(Cl)cc2)cc2c(=O)n(C)c3ccccc3c21	-32%[59 µM]	·	-3%	21%	-3%	·
CN1CCN(c2ccc(NC(=S)NC(=O)c3cccc4c(Br)cccc34)cc2)CC1	6.3µM*	-1%	-32%	8%	?	6%
CN1CCN(C(c2ccccc2)c2ccccc2)CC1	11%[21.5 µM]	-7%	-13%	24%	-2%	-6%
CCCCn1c(SCN2C(=O)c3ccccc3C2=O)nc2cc(S(N)(=O)=O)ccc21	40µM*	-30%	-20%	27%	8%	1%
COc1ccc(O)c(C(=O)c2cnc3nc4ccccc4n3c2)c1	32µM*	-4%	-34%	21%	-7%	-5%
O=C(O)/C(=C/c1ccco1)NC(=O)c1ccccc1	45µM*	-24%	?	-3%	-30%	-19%
Cc1ccccc1-c1cc(N2CCNCC2)ncn1	-1%[0.501 µM]	·	·	·	·	34%
COc1ccc(C2Nc3cc(OC)ccc3-n3cccc32)cc1 (stereo not drawn)	-46%	0%	88%	222%	89%	-27%
CCC(C(=O)NC1CCCC1)n1c(-c2ccncc2)nc2ccccc21 (stereo not drawn)	·	0%	·	·	·	·
O=C(CBr)N1CCc2ccccc2C(c2ccccc2)C1 (stereo not drawn)	32µM*	-7%	6%	32%	-30%	32µM*
Cc1cc(S(=O)(=O)Nc2cccc(-c3ccc(N4CCOCC4)nn3)c2)c(C)cc1Cl	-29%[59 µM]	·	-35%	-5%[57 µM]	-38%	·
Nc1ccc(-c2nc3ccc(-c4nc5ccc(N)cc5[nH]4)cc3[nH]2)cc1	22µM*	·	·	·	·	?
Cc1cccc(OCCCC(=O)Nc2ccc(S(=O)(=O)Nc3nccs3)cc2)c1C	45µM*	-15%	?	-20%	?	11%
COc1ccc2cc1Oc1ccc(cc1)C[C@H]1c3c(cc4c(c3Oc3cc5c(cc3OC)CCN(C)[C@@H]5C2)OCO4)CCN1C	11µM*!	-2%	35µM*	?	-38%	2%
CCNC(=S)N1CCN(c2ccccn2)CC1	7%	-19%	-5%	31%	-1%	?
COc1ncnc2c1sc1nc(-c3ccccc3)c3c(c12)CCCC3	28%[59 µM]	7%	21%	54%	14%	?
COC(=O)c1c(-c2ccc(S(C)(=O)=O)cc2)sc2cc(OC)ccc12	·	?	?	43%	·	·
Cc1ccc(C)c(Cn2nnc(C(=O)NCc3ccc(Cl)cc3Cl)c2N)c1	-23%[59 µM]	·	-16%	10%	?	·
SMILES	G9a block	PLK1 PBD block	JMJD2A Tudor	HP1b binding inh	BAZ2B block	Sfp inh
Cc1[nH]c2ccccc2c1/C=N/n1cnnc1	8%[59 µM]	?	-3%[11.4 µM]	-8%	14%	1%
[O-]/C(=C(\C(=S)Nc1cccc2ccccc12)[n+]1ccccc1)c1ccc(OC(F)F)cc1	45µM*	-22%	-29%[57.1 µM]	-24%	35µM*	45µM*
COc1ccc(Nc2ncc3c(n2)CCN(Cc2ccccc2C)C3)c(OC)c1	?	·	-32%	7%	?	·
CCC1CC(=O)CCN1S(=O)(=O)c1ccc(C)cc1 (stereo not drawn)	·	-1%	-5%	24%	·	·
O=C(N/N=C/C=C/c1ccccc1)c1ccccn1	33%[59 µM]	-1%	-9%	50%	?	-24%
O=C(COc1ccccc1Cl)Nc1ccc(N2CCCC2)cc1	7.9µM*	-15%	?	2%	-39%	3%
Cc1sc2nc(SCC(=O)Nc3cccc(S(N)(=O)=O)c3)[nH]c(=O)c2c1C	·	24µM*	89µM*	?	·	·
Cc1cc(C)nc(SC2CC(=O)N(c3ccc(Br)cc3)C2=O)n1 (stereo not drawn)	40µM*	-5%	-2%	53%	-15%	-6%
COc1ccc(CCNC(=O)Cn2nc(C)c3c(C)n(-c4ccc(C)cc4)nc3c2=O)c(OC)c1	?	·	?	11%	50µM*	·
COc1ccc(-c2nnn(CC(=O)N(CC(=O)NC3CCCC3)c3ccccc3)n2)cc1OC	-2%[59 µM]	3.8µM*	18µM*	-13%	-20%	11%
CCn1c(C)c(C)c2cc(C(=O)NCCc3cc(OC)c(OC)c(OC)c3)ccc21	?	·	?	-12%	45µM*	·
Cc1ccc(C(=O)NC2CC3CCCC(C2)N3C(=S)NCc2ccco2)cc1 (stereo not drawn)	?	?	-24%	-20%	-27%	45µM*
Cc1cccc(C(=O)Nc2ccc(N3CCC(CCN4CCOCC4)CC3)c(C(=O)O)c2)c1	-6%[12.7 µM]	·	-25%	16%	32µM*	·
O=C(N/N=C(\Cc1ncc[nH]1)c1ccccc1)c1ccccc1	5%[59 µM]	·	·	·	-1%	19%
COC(=O)c1ccc(NC(=O)CN2CCN(CC#N)CC2)cc1	10µM*	4%	2.2µM*	50µM*	40µM*	?
COc1cccc(C(=O)CSc2nnc(CNc3nc(-c4ccccc4)cs3)n2C)c1	8.9µM*	-6%	-31%	-19%	-14%	-3%
Cc1ccc(-c2noc(CCC(=O)N(C)c3ccccc3C)n2)cc1	12%	-2%	4%	43%	2%	50µM*
COc1ccc(NC2CCCN(C(=O)CSc3ccccn3)C2)cc1OC (stereo not drawn)	89%	24µM*	-22%	21%	0%	-9%
CC(NC(=O)c1ccccc1)C(=O)OCn1nnc2ccccc2c1=O (stereo not drawn)	21%[12.7 µM]	-11%	-6%	36%	7%	·
C/C(=N\NC(=O)c1cc(C2CC2)nc2ccccc12)c1ccc(O)cc1O	-4%	-1%	-23%	17%	3.5µM*	8%
Cc1ccc(C)c(CN2C(=O)c3ccccc3S(=O)(=O)c3ccc(C(=O)N4CCOCC4)cc32)c1	11%[59 µM]	·	-21%	16%	6%	·
